Data on three compounds can be found in PubChem BioAssay AID651947 (Broad Institute, 2012).

Potency and affinity values are given separately. Inconclusive results are not listed. A number with no mark means an inactive call.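 Rule for the calls: active = luminescence drop in HepG2 cells whose fitted half-effect dose is at most twice the top valid dose; inconclusive = flat curve with 30 to 70% signal loss, or unreliable fit; inactive = the rest.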

The nature of the assay: cytotoxicity in HepG2 cells, dose response, cytotoxicity control, cell-based, plate reader, dry powder (AID 651947). Particulars: HepG2 viability, ATP luminescence (CellTiter-Glo), 48 h, stronger effect = lower value; at 26 µM unless noted. On the technique in general: ATP-based viability assays read luminescence as a measure of living cells.
For `Clc1ccc(-c2nnc(SCc3ccccc3)o2)cc1`, the max activity was -50.8%.
For `c1ccc(CSc2nnc(-c3ccccc3)o2)cc1`, the max activity is -12.1% [at 1.6 µM].
With `COc1ccc(CSc2nnc(-c3ccccc3)o2)cc1`, the max activity is -24.9% [at 0.195 µM].
